Tests used:
[1] = system: Epidermal growth factor receptor (Homo sapiens), P00533 [T790M]; details: at 1 µM
[2] = system: Epidermal growth factor receptor (Homo sapiens), P00533 [L858R,T790M]; details: at 0.1 µM
[3] = system: Epidermal growth factor receptor (Homo sapiens), P00533 [L858R,T790M]; details: at 1 µM
[4] = target: Ephrin type-A receptor 2 (Homo sapiens) (UniProt P29317); details: at 0.1 µM
[5] = target: Ephrin type-A receptor 2 (Homo sapiens) (UniProt P29317); details: at 1 µM
[6] = target: T1, Ephrin type-A receptor 3 (Homo sapiens) (UniProt P29320); details: at 0.1 µM
T1 sequence (whole entry): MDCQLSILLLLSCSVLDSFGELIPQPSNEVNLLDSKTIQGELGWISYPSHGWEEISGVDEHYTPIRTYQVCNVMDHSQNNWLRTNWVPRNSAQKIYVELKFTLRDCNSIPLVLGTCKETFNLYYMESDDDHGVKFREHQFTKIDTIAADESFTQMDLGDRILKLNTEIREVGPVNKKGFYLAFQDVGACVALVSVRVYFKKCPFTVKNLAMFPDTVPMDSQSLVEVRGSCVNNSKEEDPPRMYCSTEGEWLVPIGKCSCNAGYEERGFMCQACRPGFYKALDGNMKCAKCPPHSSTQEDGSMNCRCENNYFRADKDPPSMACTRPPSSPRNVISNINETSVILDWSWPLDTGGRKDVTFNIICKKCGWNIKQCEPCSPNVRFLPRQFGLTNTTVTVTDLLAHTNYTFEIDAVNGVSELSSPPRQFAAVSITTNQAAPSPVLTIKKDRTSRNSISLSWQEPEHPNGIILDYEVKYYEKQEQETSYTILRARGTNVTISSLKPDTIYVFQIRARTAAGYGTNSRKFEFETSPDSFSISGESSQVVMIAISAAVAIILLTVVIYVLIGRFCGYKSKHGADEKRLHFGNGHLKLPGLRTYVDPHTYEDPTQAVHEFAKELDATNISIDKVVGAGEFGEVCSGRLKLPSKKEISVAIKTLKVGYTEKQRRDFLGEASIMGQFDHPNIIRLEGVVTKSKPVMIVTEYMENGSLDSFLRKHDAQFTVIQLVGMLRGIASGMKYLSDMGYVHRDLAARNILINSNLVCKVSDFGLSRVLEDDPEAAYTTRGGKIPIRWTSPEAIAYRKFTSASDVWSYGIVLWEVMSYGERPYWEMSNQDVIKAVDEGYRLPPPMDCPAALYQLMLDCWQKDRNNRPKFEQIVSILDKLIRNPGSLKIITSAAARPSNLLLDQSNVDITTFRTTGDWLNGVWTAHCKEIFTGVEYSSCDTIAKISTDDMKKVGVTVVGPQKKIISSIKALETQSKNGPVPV

[7] = target: T1, Ephrin type-A receptor 3 (Homo sapiens); details: at 1 µM
[8] = target: Ephrin type-A receptor 4 (Homo sapiens) (UniProt P54764); details: at 0.1 µM
Ephrin type-A receptor 4 (Homo sapiens), sequence (P54764 whole entry): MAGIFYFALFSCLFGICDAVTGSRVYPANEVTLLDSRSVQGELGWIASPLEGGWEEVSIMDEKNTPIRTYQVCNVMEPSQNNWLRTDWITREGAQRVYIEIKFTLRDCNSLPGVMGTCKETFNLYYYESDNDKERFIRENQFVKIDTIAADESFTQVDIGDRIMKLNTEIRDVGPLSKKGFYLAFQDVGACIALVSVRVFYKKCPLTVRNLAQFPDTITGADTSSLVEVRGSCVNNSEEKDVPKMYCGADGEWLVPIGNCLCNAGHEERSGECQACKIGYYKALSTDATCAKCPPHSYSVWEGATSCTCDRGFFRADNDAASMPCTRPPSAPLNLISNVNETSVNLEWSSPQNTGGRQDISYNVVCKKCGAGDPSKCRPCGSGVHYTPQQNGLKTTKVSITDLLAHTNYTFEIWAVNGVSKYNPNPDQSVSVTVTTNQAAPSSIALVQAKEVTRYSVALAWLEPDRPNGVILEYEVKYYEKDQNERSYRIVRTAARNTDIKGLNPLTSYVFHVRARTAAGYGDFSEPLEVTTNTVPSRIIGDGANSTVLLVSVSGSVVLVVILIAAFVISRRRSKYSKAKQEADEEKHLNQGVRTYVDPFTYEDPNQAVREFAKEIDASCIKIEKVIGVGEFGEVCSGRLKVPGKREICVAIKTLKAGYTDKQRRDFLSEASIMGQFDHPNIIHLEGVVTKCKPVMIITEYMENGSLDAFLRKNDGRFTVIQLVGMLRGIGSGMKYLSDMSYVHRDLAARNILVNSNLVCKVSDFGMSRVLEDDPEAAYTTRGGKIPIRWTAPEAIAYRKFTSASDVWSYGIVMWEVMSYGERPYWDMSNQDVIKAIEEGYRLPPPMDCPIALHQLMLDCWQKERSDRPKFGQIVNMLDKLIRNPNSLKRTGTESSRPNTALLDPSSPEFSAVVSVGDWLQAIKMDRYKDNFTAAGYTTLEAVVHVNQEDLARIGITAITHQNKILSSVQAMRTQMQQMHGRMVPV

[9] = target: Ephrin type-A receptor 4 (Homo sapiens) (UniProt P54764); details: at 1 µM
[10] = target: T2, Ephrin type-B receptor 2 (Homo sapiens) (UniProt P29323); details: at 0.1 µM;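 also: reported as mean inhibition of EPHB2, from the GSK PKIS dataset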
T2 sequence (whole entry): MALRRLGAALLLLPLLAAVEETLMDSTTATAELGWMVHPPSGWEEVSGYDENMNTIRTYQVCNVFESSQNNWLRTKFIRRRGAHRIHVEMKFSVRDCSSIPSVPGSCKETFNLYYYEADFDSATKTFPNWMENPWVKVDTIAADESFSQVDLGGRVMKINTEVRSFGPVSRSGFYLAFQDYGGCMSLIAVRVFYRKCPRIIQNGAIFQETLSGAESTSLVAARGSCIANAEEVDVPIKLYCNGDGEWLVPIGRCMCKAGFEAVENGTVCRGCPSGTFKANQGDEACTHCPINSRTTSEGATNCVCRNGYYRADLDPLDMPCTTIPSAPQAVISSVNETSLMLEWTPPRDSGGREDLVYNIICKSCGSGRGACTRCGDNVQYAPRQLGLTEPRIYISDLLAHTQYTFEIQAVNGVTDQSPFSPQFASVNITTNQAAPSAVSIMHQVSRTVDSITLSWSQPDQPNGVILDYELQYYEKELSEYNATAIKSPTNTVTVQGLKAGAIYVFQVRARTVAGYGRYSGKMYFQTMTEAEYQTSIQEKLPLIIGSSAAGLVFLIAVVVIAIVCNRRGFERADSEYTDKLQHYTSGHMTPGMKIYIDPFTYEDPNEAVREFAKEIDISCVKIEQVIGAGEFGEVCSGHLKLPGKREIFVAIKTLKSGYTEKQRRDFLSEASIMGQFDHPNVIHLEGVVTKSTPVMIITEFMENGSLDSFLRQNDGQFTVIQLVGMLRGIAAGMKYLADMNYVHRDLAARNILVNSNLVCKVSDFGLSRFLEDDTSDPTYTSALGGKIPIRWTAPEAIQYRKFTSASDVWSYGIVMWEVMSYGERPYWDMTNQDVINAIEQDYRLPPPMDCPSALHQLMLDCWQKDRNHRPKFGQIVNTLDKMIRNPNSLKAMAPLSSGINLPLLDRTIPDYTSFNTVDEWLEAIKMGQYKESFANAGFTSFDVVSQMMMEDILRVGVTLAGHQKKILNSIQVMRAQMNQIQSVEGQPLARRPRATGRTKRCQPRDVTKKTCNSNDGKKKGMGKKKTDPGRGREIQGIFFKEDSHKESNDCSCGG

Ephrin type-A receptor 2 (Homo sapiens), sequence (P29317 whole entry): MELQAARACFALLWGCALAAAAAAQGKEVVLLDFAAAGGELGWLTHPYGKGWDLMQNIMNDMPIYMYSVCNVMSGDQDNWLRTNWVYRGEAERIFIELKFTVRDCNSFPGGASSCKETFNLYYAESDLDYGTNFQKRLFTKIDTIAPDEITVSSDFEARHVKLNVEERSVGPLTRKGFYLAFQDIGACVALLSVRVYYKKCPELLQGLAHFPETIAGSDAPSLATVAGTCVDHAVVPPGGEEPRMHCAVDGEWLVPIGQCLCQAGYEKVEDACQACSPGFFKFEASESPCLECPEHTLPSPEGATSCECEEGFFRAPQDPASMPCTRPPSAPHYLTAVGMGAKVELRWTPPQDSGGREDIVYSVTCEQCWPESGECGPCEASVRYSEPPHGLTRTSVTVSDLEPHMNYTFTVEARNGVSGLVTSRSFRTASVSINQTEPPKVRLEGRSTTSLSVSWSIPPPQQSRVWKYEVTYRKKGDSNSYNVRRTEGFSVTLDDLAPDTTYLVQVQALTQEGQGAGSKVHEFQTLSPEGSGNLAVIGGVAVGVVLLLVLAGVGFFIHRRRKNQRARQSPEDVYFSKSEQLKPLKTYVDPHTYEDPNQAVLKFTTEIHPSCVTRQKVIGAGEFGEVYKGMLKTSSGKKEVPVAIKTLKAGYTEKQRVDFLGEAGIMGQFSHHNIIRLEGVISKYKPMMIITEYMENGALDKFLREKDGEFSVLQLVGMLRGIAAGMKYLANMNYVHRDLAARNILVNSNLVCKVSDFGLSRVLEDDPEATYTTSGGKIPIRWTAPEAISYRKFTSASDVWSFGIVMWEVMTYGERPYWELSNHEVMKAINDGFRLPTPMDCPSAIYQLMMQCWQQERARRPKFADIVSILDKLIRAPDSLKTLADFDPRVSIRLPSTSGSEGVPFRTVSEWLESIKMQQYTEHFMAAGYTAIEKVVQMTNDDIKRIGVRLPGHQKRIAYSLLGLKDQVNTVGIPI
Epidermal growth factor receptor (Homo sapiens), P00533 [L858R,T790M], sequence (P00533 whole entry T790M/L858R, looked up): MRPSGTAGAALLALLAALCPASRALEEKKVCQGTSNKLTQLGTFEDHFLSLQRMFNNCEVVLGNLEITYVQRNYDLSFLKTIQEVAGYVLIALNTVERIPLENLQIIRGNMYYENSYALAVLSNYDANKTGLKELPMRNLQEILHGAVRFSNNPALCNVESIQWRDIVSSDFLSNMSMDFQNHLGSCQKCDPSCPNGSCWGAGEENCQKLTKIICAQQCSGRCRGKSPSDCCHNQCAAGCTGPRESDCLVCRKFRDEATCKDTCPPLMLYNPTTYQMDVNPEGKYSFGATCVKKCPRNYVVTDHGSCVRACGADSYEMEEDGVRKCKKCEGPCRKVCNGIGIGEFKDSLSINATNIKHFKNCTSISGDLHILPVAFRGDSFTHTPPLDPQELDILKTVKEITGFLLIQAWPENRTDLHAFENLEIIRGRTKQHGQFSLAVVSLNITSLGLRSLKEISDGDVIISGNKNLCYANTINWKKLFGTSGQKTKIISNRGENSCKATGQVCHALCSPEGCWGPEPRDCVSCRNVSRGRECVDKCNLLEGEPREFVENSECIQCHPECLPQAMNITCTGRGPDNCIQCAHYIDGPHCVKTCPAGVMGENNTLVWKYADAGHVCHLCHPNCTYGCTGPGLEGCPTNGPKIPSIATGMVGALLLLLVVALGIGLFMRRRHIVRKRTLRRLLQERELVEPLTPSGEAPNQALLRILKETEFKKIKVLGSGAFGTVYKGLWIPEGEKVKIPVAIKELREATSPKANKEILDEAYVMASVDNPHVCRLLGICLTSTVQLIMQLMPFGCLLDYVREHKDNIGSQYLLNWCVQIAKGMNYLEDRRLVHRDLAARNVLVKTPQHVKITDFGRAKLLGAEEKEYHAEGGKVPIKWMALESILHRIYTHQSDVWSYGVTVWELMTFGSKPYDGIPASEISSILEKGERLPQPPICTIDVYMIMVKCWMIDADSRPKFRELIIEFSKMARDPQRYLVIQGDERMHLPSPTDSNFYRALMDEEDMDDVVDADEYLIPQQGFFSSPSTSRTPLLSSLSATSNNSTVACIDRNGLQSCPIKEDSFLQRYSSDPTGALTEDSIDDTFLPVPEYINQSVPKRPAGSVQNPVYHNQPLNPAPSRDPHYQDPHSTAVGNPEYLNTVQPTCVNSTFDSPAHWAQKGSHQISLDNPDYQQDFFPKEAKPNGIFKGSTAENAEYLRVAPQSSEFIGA
Epidermal growth factor receptor (Homo sapiens), P00533 [T790M], sequence (P00533 whole entry T790M): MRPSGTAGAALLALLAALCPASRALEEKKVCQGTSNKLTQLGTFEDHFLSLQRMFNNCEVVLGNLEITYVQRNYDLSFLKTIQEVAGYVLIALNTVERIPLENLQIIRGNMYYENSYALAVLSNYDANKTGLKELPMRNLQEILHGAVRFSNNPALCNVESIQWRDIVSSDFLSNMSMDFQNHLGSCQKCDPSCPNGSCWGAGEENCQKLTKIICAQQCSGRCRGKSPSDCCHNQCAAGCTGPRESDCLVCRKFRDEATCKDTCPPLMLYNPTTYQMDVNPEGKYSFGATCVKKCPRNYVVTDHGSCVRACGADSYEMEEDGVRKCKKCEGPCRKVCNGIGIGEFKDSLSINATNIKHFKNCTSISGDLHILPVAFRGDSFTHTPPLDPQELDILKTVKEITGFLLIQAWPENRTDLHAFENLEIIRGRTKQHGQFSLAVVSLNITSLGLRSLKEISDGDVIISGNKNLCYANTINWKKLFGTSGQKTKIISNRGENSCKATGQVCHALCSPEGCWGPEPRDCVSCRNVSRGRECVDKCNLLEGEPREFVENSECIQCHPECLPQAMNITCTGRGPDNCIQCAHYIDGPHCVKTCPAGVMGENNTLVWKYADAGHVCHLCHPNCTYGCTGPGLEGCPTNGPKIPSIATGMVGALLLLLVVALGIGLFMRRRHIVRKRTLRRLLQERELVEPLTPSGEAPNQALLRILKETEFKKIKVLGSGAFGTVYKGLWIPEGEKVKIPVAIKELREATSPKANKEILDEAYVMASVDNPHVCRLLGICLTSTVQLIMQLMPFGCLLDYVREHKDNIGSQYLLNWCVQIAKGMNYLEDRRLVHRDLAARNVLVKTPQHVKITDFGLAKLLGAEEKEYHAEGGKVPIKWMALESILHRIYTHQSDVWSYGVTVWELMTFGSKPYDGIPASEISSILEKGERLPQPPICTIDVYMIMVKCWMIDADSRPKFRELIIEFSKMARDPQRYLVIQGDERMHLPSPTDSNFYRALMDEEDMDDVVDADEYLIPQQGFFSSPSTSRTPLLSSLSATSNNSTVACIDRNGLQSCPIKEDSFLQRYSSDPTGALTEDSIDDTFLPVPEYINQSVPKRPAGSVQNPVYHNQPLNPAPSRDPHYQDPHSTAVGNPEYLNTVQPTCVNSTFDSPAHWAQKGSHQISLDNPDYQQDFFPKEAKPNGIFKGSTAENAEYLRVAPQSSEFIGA

SMILES | inhibition [1] [%] | inhibition [2] [%] | inhibition [3] [%] | inhibition [4] [%] | inhibition [5] [%] | inhibition [6] [%] | inhibition [7] [%] | inhibition [8] [%] | inhibition [9] [%] | inhibition [10] [%]
O=S(=O)(CCOCc1ccc(-c2ccc3ncnc(Nc4ccc(OCc5cccc(F)c5)c(Cl)c4)c3c2)o1)c1ccccc1 | 2.25 | -3.02 | 1.89 | -3.01 | -2.3 | -1.7 | 0.9 | 2.2 | 5.8 | 8
CN(c1ccc(NC(=O)Nc2ccc(OC(F)(F)F)cc2)cc1)c1ccnc(Nc2cccc(S(N)(=O)=O)c2)n1 | 1.56 | 2.59 | 2.24 | 3.48 | 35.4 | 5.58 | 18.3 | 9.59 | 59.8 | 10.9
COc1cc2ncnc(Nc3ccc(C)c(O)c3)c2cc1OC | 31.2 | 3.9 | 13.5 | 2.35 | 10.6 | 6.24 | 16.7 | 15.9 | 49.9 | 11.1
O=C1Nc2ccccc2/C1=C/Nc1ccc2[nH]c(=O)[nH]c2c1 | 7.07 | 4.62 | 3.05 | 2.36 | 3.88 | 5.7 | 9.27 | 12.9 | 16.3 | 15.9
FC(F)(F)c1ccc(-c2nn3ncccc3c2-c2ccnc(Nc3ccc4c(c3)OCCO4)n2)cc1 | 7.94 | 0.49 | 10.3 | 4.63 | 3.45 | 0.34 | 2.49 | 1.05 | 21.2 | 3.69
CN(C)c1cc2c(Nc3ccc4c(cnn4Cc4ccccc4)c3)ncnc2cn1 | – | – | – | 0.12 | 0.17 | 3.01 | 3.25 | 6.93 | 2.96 | 2.52
NC(=O)c1cccc(Nc2nccc(Nc3cccc(F)c3)n2)c1 | 1.97 | -1.09 | 2.58 | -0.63 | 17.9 | 0.42 | 7.65 | 5.65 | 29.1 | 3.44
[O-][S+]1CCN(Cc2ccc(-c3ccc4ncnc(Nc5ccc(OCc6ccccc6)c(Cl)c5)c4c3)o2)CC1 | – | – | – | -3.15 | -2.96 | -1.64 | -1.69 | 2.8 | 3.82 | 6.04
Oc1cccc(-c2nc(-c3ccccc3)[nH]c2-c2ccncc2)c1 | 2.55 | 2.26 | 4.01 | 1.93 | 7.66 | 7.79 | 6.42 | 11.7 | 32.9 | 8.8
CN(C)C(=O)O[C@@H]1CN[C@@H](C#Cc2cc3ncnc(Nc4ccc(OCc5cccc(F)c5)c(Cl)c4)c3s2)C1 | – | – | – | -0.17 | 1.05 | 5.64 | 1.99 | 1.85 | -8.34 | 0.71
Nc1nccc(C#Cc2cncnc2Nc2ccc(OCc3cccc(F)c3)c(Cl)c2)n1 | – | – | – | 0.65 | 1.27 | 1.8 | 3.27 | 6.14 | -0.84 | 9.67
Nc1ccc(C#Cc2cncnc2Nc2ccc(OCc3cccc(F)c3)c(Cl)c2)cc1 | 2.68 | -0.93 | 0.42 | 0.44 | 0.03 | 3.68 | 3.02 | 6.49 | 8.04 | 1.34
C[C@@H](Oc1cc(-n2cnc3ccc(OC[C@@H](O)CO)cc32)sc1C(N)=O)c1ccccc1Cl | -1.48 | -1.15 | -0.33 | -4.23 | -4.51 | -2.37 | 1.69 | -2.22 | -0.2 | -0.2
NS(=O)(=O)c1cccc(-c2cc3ccncc3cc2OCc2ccccc2)c1 | 1.71 | 1.48 | 0.67 | 1.97 | 1.53 | 2.7 | 3.87 | 8.09 | 5.03 | 4.23
N#Cc1cccc(Nc2nccc(-c3cnn4ncccc34)n2)c1 | 6.4 | 0.25 | 9.41 | 2.26 | 15 | 8.11 | 19.2 | 13 | 43.8 | 15.1
Cc1ccc(C(=O)NC2CC2)cc1-c1ccc2[nH]ncc2c1 | -3.14 | -2.32 | -5.63 | -1.76 | -1.67 | -6.73 | -6.53 | – | -8.91 | –
COC(=O)Nc1nc2cc(Oc3ccc(NC(=O)Nc4cccc(Br)c4)cc3)ccc2[nH]1 | 2.61 | -0.2 | -0.25 | 28.1 | 55.2 | 13 | 12.4 | 52.1 | 76.9 | 56.7

SMILES | inhibition [1] [%] | inhibition [2] [%] | inhibition [3] [%] | inhibition [4] [%] | inhibition [5] [%] | inhibition [6] [%] | inhibition [7] [%] | inhibition [8] [%] | inhibition [9] [%] | inhibition [10] [%]
CS(=O)(=O)CCNCc1nc(-c2ccc3ncnc(Nc4ccc(OCc5cccc(C(F)(F)F)c5)cc4)c3c2)cs1 | -0.12 | -2.33 | -3.57 | 1.44 | 0.05 | 2.99 | 3.51 | 0.66 | 7.07 | 0.86
COc1cc2ncn(-c3cc(OCc4ccccc4S(C)(=O)=O)c(C#N)s3)c2cc1OC | 8.63 | 16.9 | 62.5 | 9.06 | 34.4 | 8.09 | 13.6 | 15.2 | 57.3 | 14
COc1ccc(-c2nn3ncccc3c2-c2ccnc(Nc3cccc(C(F)(F)F)c3)n2)cc1 | 2.06 | -0.41 | 7.35 | 0.1 | -0.64 | 4.37 | 5.21 | 5.95 | 8.87 | 2.91
COC(=O)c1ccc2c(c1)C(=Cc1cc(Br)c(O)c(Br)c1)C(=O)N2 | 0.92 | -1.65 | 2.81 | 1.71 | 0.89 | 0.28 | 4.62 | 6.35 | 12.2 | 6.3
COC(=O)c1cncc(/C=C/c2c(C)cc(O)cc2C)c1 | 4.21 | 0.04 | 4.09 | 10.3 | 40.2 | 7.42 | 16.2 | 19 | 66.6 | 15.3
NS(=O)(=O)c1ccc(NC=C2C(=O)Nc3ccc4ncsc4c32)cc1 | 2.64 | 3.17 | 9.63 | 2.13 | 7.25 | 5.57 | 12.8 | 11.3 | 33.7 | 4.62
CN(C)C(=O)O[C@H]1CN[C@H](C#Cc2cc3ncnc(Nc4ccc(OCc5cccc(F)c5)c(Cl)c4)c3s2)C1 | – | – | – | -0.69 | 0.86 | 2.97 | 4.79 | 7.54 | 8.32 | 9.47
CCn1c(-c2nonc2N)nc2c(C#CC(C)(C)O)nc(OCCNC)cc21 | 1.6 | -1.42 | 0.02 | 0.18 | -0.52 | 1.69 | 3.22 | 4 | 8.24 | 8.92
CN(C)CCCn1c(-c2nonc2N)nc2cnccc21 | 4.68 | -0.67 | 3.5 | 0.86 | 0.27 | 4.17 | 5.42 | 4.85 | 3.54 | 3.03
NC(=O)c1sc(-n2cnc3ccccc32)cc1OCc1ccccc1Br | 1.85 | 2.85 | 1.45 | 0.63 | 0.39 | 1.18 | 3.38 | 6.29 | 9.89 | 5.64
Cc1ccc2c(c1)/C(=N/Nc1ccc(S(N)(=O)=O)cc1)C(=O)N2 | -3 | -4.55 | -2.96 | 1.34 | – | -0.01 | 2.43 | -0.11 | -5.42 | -2.4
Cc1cc(-c2ccccn2)cc(C)c1/C=C/c1cncc(-c2nn[nH]n2)c1 | 1.45 | -2.34 | 3.4 | 0.59 | 2.96 | 3.5 | 4.9 | 6.16 | 17.3 | 5.94
CCOc1nccc2c1nc(-c1nonc1N)n2CC | 5.62 | -0.04 | 4.96 | 2.57 | 1.93 | 2.43 | 6.98 | 11.7 | -8.98 | 9.96
N#Cc1c(NC(=O)c2ccccc2F)sc2c1CCCC2 | -1.31 | -0.25 | -0.34 | -2.61 | -2.44 | -3.2 | -1.65 | -3.04 | -0.99 | -7.95
CCS(=O)(=O)c1ccc(OC)c(Nc2ncc(-c3cccc(OC)c3)o2)c1 | -0.32 | -0.04 | 0.18 | 3.67 | 3.85 | 5.57 | 8.5 | 6.27 | 12 | 9.46
Cc1nc(-c2ccccc2)n2nc(NCCCN3CCOCC3)ncc12 | 2 | -0.39 | 3.29 | 0.3 | -0.95 | 3.7 | 4.01 | 5.25 | 8.81 | -0.43
NS(=O)(=O)c1cccc(Nc2cc(-c3ccc(F)cc3)n[nH]2)c1 | 3.89 | 0.96 | 2.35 | 0.44 | 0.73 | 4.22 | 4.16 | 8.18 | 10 | 5.43

Reference: ChEMBL document CHEMBL1961873, “Compounds: GSK PKIS; Assays: Nanosyn kinase panel” (2012)
